The supplement of paper PMC8975748
Counter-ions that a name gives are not always drawn. ± gives the standard deviation of the averaged measurements.

Assays:
[1] = test system: Saccharomyces cerevisiae BY4741 SeMeCo community; test: mean cell size (pixel area) (pixels); higher = larger cells; details: 10 µM; 24 h; SM minimal medium
How it was run: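 For 24 h, 70 µl of yeast culture diluted to OD600 = 0.3 from an overnight preculture at OD600 = 1.0 was kept in SM medium in 384-well plates acoustically predosed with drug, final 10 µM. The strain was Saccharomyces cerevisiae BY4741 forming a fluorescent community of four plasmids, each complementing one auxotrophy and carrying a fluorescent marker. Automated confocal microscopy of paraformaldehyde-fixed cells, analysed in Harmony, provided mean cell pixel area per well, which was averaged over 3 replicates. Same SeMeCo high-content imaging drug screen: Selleck FDA-approved drugs at 10 µM, 24 h in SM medium, 384-well plates, 3 replicates.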

[2] = test system: Saccharomyces cerevisiae BY4741 SeMeCo community; test: z-score of prototroph abundance vs DMSO median; higher = larger share of this subpopulation than in DMSO controls; details: 10 µM; 24 h; SM minimal medium; subpopulation (auxotrophy): Prototroph
How it was run: (§1)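 Automated confocal microscopy of paraformaldehyde-fixed cells was used to follow a Saccharomyces cerevisiae BY4741 community carrying four plasmids, each restoring one auxotrophy and encoding a distinct fluorescent protein. The community was pre-grown overnight to OD600 1.0, diluted to 0.3, and added at 70 µl to 384-well plates acoustically predosed with library drugs (10 µM final) for 24 h of growth in minimal SM medium. Single-auxotroph fluorescent strains set thresholds and autofluorescence correction, and each subpopulation's abundance was scored as a z-score against the vehicle-well median.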

[3] = test system: Saccharomyces cerevisiae BY4741 SeMeCo community; test: z-score of subpopulation abundance vs DMSO median, subpopulation auxotrophic for M; higher = larger share of this subpopulation than in DMSO controls; details: 10 µM; 24 h; SM minimal medium; subpopulation (auxotrophy): M
How it was run: as §1

[4] = test system: Saccharomyces cerevisiae BY4741 SeMeCo community; test: z-score of subpopulation abundance vs DMSO median, subpopulation auxotrophic for L; higher = larger share of this subpopulation than in DMSO controls; details: 10 µM; 24 h; SM minimal medium; subpopulation (auxotrophy): L
How it was run: as §1

[5] = test system: Saccharomyces cerevisiae BY4741 SeMeCo community; test: z-score of subpopulation abundance vs DMSO median, subpopulation auxotrophic for U; higher = larger share of this subpopulation than in DMSO controls; details: 10 µM; 24 h; SM minimal medium; subpopulation (auxotrophy): U
How it was run: as §1

[6] = test system: Saccharomyces cerevisiae BY4741 SeMeCo community; test: z-score of subpopulation abundance vs DMSO median, subpopulation auxotrophic for H; higher = larger share of this subpopulation than in DMSO controls; details: 10 µM; 24 h; SM minimal medium; subpopulation (auxotrophy): H
How it was run: as §1

[7] = test system: Saccharomyces cerevisiae BY4741 SeMeCo community; test: z-score of subpopulation abundance vs DMSO median, subpopulation auxotrophic for LM; higher = larger share of this subpopulation than in DMSO controls; details: 10 µM; 24 h; SM minimal medium; subpopulation (auxotrophy): LM
How it was run: as §1

[8] = test system: Saccharomyces cerevisiae BY4741 SeMeCo community; test: z-score of subpopulation abundance vs DMSO median, subpopulation auxotrophic for HM; higher = larger share of this subpopulation than in DMSO controls; details: 10 µM; 24 h; SM minimal medium; subpopulation (auxotrophy): HM
How it was run: as §1

[9] = test system: Saccharomyces cerevisiae BY4741 SeMeCo community; test: z-score of subpopulation abundance vs DMSO median, subpopulation auxotrophic for HU; higher = larger share of this subpopulation than in DMSO controls; details: 10 µM; 24 h; SM minimal medium; subpopulation (auxotrophy): HU
How it was run: as §1

[10] = test system: Saccharomyces cerevisiae BY4741 SeMeCo community; test: z-score of subpopulation abundance vs DMSO median, subpopulation auxotrophic for UM; higher = larger share of this subpopulation than in DMSO controls; details: 10 µM; 24 h; SM minimal medium; subpopulation (auxotrophy): UM
How it was run: as §1

[11] = test system: Saccharomyces cerevisiae BY4741 SeMeCo community; test: z-score of subpopulation abundance vs DMSO median, subpopulation auxotrophic for HL; higher = larger share of this subpopulation than in DMSO controls; details: 10 µM; 24 h; SM minimal medium; subpopulation (auxotrophy): HL
How it was run: as §1

[12] = test system: Saccharomyces cerevisiae BY4741 SeMeCo community; test: z-score of subpopulation abundance vs DMSO median, subpopulation auxotrophic for HLU; higher = larger share of this subpopulation than in DMSO controls; details: 10 µM; 24 h; SM minimal medium; subpopulation (auxotrophy): HLU
How it was run: as §1

[13] = test system: Saccharomyces cerevisiae BY4741 SeMeCo community; test: z-score of subpopulation abundance vs DMSO median, subpopulation auxotrophic for HUM; higher = larger share of this subpopulation than in DMSO controls; details: 10 µM; 24 h; SM minimal medium; subpopulation (auxotrophy): HUM
How it was run: as §1

[14] = test system: Saccharomyces cerevisiae BY4741 SeMeCo community; test: z-score of subpopulation abundance vs DMSO median, subpopulation auxotrophic for HLUM; higher = larger share of this subpopulation than in DMSO controls; details: 10 µM; 24 h; SM minimal medium; subpopulation (auxotrophy): HLUM
How it was run: as §1

[15] = test system: Saccharomyces cerevisiae BY4741 SeMeCo community; test: z-score of subpopulation abundance vs DMSO median, subpopulation auxotrophic for LUM; higher = larger share of this subpopulation than in DMSO controls; details: 10 µM; 24 h; SM minimal medium; subpopulation (auxotrophy): LUM
How it was run: as §1

[16] = test system: Saccharomyces cerevisiae BY4741 SeMeCo community; test: z-score of subpopulation abundance vs DMSO median, subpopulation auxotrophic for HLM; higher = larger share of this subpopulation than in DMSO controls; details: 10 µM; 24 h; SM minimal medium; subpopulation (auxotrophy): HLM
How it was run: as §1

[17] = test system: Saccharomyces cerevisiae BY4741 SeMeCo community; test: z-score of subpopulation abundance vs DMSO median, subpopulation auxotrophic for LU; higher = larger share of this subpopulation than in DMSO controls; details: 10 µM; 24 h; SM minimal medium; subpopulation (auxotrophy): LU
How it was run: as §1

Cc1ccc(Sc2ccccc2N2CCNCC2)c(C)c1
mean cell size [1]: 12.22 ± 0.086 | z-score of prototroph abundance [2]: 0.66 | z-score of subpopulation abundance [3]: -0.9 | z-score of subpopulation abundance [4]: -0.27 | z-score of subpopulation abundance [5]: -0.43 | z-score of subpopulation abundance [6]: -0.02 | z-score of subpopulation abundance [7]: -0.55 | z-score of subpopulation abundance [8]: -0.62 | z-score of subpopulation abundance [9]: -0.76 | z-score of subpopulation abundance [10]: -0.97 | z-score of subpopulation abundance [11]: -0.11 | z-score of subpopulation abundance [12]: 0.19 | z-score of subpopulation abundance [13]: -0.46 | z-score of subpopulation abundance [14]: -0.16

Nc1ccc(/N=N/c2ccccc2)c(N)n1 [Phenazopyridine HCl]
mean cell size [1]: 12.5 ± 0.25 | z-score of subpopulation abundance [3]: 0.28 | z-score of subpopulation abundance [4]: 0.42 | z-score of subpopulation abundance [5]: -2.82 | z-score of subpopulation abundance [6]: 1.88 | z-score of subpopulation abundance [7]: 0.47 | z-score of subpopulation abundance [8]: 0.02 | z-score of subpopulation abundance [9]: -2.46 | z-score of subpopulation abundance [10]: -2.74 | z-score of subpopulation abundance [11]: 0.92 | z-score of subpopulation abundance [12]: -1.56 | z-score of subpopulation abundance [15]: -1.8 | z-score of subpopulation abundance [14]: -0.54

CCN1CCN(C(=O)N[C@@H](C(=O)N[C@@H]2C(=O)N3C(C(=O)O)=C(CSc4nnnn4C)CS[C@H]23)c2ccc(O)cc2)C(=O)C1=O [Cefoperazone]
z-score of prototroph abundance [2]: 0.07 | z-score of subpopulation abundance [3]: 0.6 | z-score of subpopulation abundance [4]: 0.4 | z-score of subpopulation abundance [5]: -0.72 | z-score of subpopulation abundance [6]: 0.43 | z-score of subpopulation abundance [7]: 1.36 | z-score of subpopulation abundance [8]: 0.3 | z-score of subpopulation abundance [9]: -0.48 | z-score of subpopulation abundance [10]: 0.26 | z-score of subpopulation abundance [11]: 0.07 | z-score of subpopulation abundance [12]: -0.34 | z-score of subpopulation abundance [13]: -0.49 | z-score of subpopulation abundance [15]: 0.47 | z-score of subpopulation abundance [14]: 0.24

CN(C)CCCN1c2ccccc2Sc2ccccc21 [Promazine hydrochloride]
mean cell size [1]: 12.5 ± 0.15 | z-score of prototroph abundance [2]: 0.19 | z-score of subpopulation abundance [3]: 0.15 | z-score of subpopulation abundance [4]: -0.38 | z-score of subpopulation abundance [7]: -0.08 | z-score of subpopulation abundance [8]: -0.18 | z-score of subpopulation abundance [9]: -0.69 | z-score of subpopulation abundance [10]: -0.02 | z-score of subpopulation abundance [12]: 0.06 | z-score of subpopulation abundance [13]: 0.07 | z-score of subpopulation abundance [14]: 0.6

CCCCCOc1ccc(-c2ccc(-c3ccc(C(=O)N[C@H]4C[C@@H](O)[C@@H](O)NC(=O)[C@@H]5[C@@H](O)[C@@H](C)CN5C(=O)[C@H]([C@@H](C)O)NC(=O)[C@H]([C@H](O)[C@@H](O)c5ccc(O)cc5)NC(=O)[C@@H]5C[C@@H](O)CN5C(=O)[C@H]([C@@H](C)O)NC4=O)cc3)cc2)cc1
mean cell size [1]: 12.6 ± 0.25 | z-score of prototroph abundance [2]: -14.8 | z-score of subpopulation abundance [3]: -11.7 | z-score of subpopulation abundance [4]: 4.48 | z-score of subpopulation abundance [5]: 0.13 | z-score of subpopulation abundance [6]: 25 | z-score of subpopulation abundance [7]: 1.2 | z-score of subpopulation abundance [8]: 0.97 | z-score of subpopulation abundance [10]: 1.54 | z-score of subpopulation abundance [11]: 31.2 | z-score of subpopulation abundance [12]: 21.5 | z-score of subpopulation abundance [16]: 42 | z-score of subpopulation abundance [15]: 9.08

Nc1ccc(S(=O)(=O)Nc2ncccn2)cc1 [Sulfadiazine]
mean cell size [1]: 12.34 ± 0.084 | z-score of prototroph abundance [2]: 0.05 | z-score of subpopulation abundance [4]: 0.86 | z-score of subpopulation abundance [5]: -0.28 | z-score of subpopulation abundance [17]: 0.22 | z-score of subpopulation abundance [7]: -0.04 | z-score of subpopulation abundance [8]: -0.44 | z-score of subpopulation abundance [9]: -0.2 | z-score of subpopulation abundance [10]: -0.04 | z-score of subpopulation abundance [11]: -0.65 | z-score of subpopulation abundance [12]: 0.31 | z-score of subpopulation abundance [16]: 0 | z-score of subpopulation abundance [13]: -0.05 | z-score of subpopulation abundance [15]: 0.42 | z-score of subpopulation abundance [14]: 1.03

CC1(C)S[C@@H]2[C@H](NC(=O)[C@H](N)c3ccccc3)C(=O)N2[C@H]1C(=O)OCOC(=O)[C@@H]1N2C(=O)C[C@H]2S(=O)(=O)C1(C)C [Sultamicillin Tosylate]
mean cell size [1]: 12.28 ± 0.1 | z-score of prototroph abundance [2]: -0.54 | z-score of subpopulation abundance [3]: 0.72 | z-score of subpopulation abundance [5]: 0.67 | z-score of subpopulation abundance [6]: -0.32 | z-score of subpopulation abundance [7]: -0.09 | z-score of subpopulation abundance [9]: 0.19 | z-score of subpopulation abundance [10]: 0.25 | z-score of subpopulation abundance [12]: -0.45 | z-score of subpopulation abundance [14]: -0.64

COc1ncnc(NS(=O)(=O)c2ccc(N)cc2)c1OC [Sulfadoxine]
mean cell size [1]: 12.47 ± 0.085 | z-score of prototroph abundance [2]: -0.71 | z-score of subpopulation abundance [3]: -0.15 | z-score of subpopulation abundance [4]: -0.42 | z-score of subpopulation abundance [5]: 1.05 | z-score of subpopulation abundance [6]: -0.14 | z-score of subpopulation abundance [7]: -0.89 | z-score of subpopulation abundance [8]: -0.26 | z-score of subpopulation abundance [9]: 0.53 | z-score of subpopulation abundance [10]: 0.98 | z-score of subpopulation abundance [11]: 0.34 | z-score of subpopulation abundance [12]: 0.31 | z-score of subpopulation abundance [16]: 0.02
